Results from PubChem BioAssay (NCI).
Compounds without any hit were thinned out: in the full panel of roughly 83,000, 20% have a hit.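 The endpoint reported here, percent growth, reads 100 for growth as untreated, 0 for no net growth and -100 for all cells dead.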 A number with no mark means an inactive call. Active and inactive are the calls of the source. How the source made its calls: active means growth percent below 10; inactive means the rest.

Experiments:
Assay in all cases: NCI-60 one-dose screen, 48 h (100 = growth as untreated, 0 = no growth, -100 = all killed)
Details in all cases: 10 µM unless noted
[1] = system: SR leukemia
[2] = system: RPMI-8226 leukemia
[3] = system: OVCAR-8 ovarian
[4] = system: OVCAR-5 ovarian
[5] = system: SK-OV-3 ovarian
[6] = system: IGROV1 ovarian
[7] = system: OVCAR-3 ovarian
[8] = system: HS 578T breast
[9] = system: NCI/ADR-RES ovarian
[10] = system: T-47D breast
[11] = system: BT-549 breast
[12] = system: MDA-MB-435 melanoma
[13] = system: SW-620 colon
[14] = system: HCT-116 colon
[15] = system: HCC-2998 colon
[16] = system: KM12 colon
[17] = system: MDA-MB-468 breast
[18] = system: MCF7 breast
[19] = system: OVCAR-4 ovarian

COc1ccc2c(c1)c(-c1cc3nc(-c4cn(C)c5ncc(Br)cc45)cc(N)n3n1)cn2C
growth [1]: -6.89% (active) | growth [2]: -0.77% (active) | growth [3]: -48.8% (active) | growth [4]: -47.6% (active) | growth [5]: -55.6% (active) | growth [6]: -25.8% (active) | growth [7]: -18.6% (active) | growth [8]: -18.6% (active) | growth [9]: -30.3% (active) | growth [10]: -60.3% (active) | growth [11]: -78.5% (active) | growth [12]: -67.3% (active) | growth [13]: -64.1% (active) | growth [14]: -100% (active) | growth [15]: -94.3% (active) | growth [16]: -61% (active) | growth [17]: -81.4% (active)

CCOC(=O)C(N=Nc1ccc(S(=O)(=O)N=C(N)N)cc1)C(C)=O (stereo not given)
growth [1]: 99.4% | growth [2]: 98.5% | growth [3]: 104% | growth [4]: 104% | growth [5]: 138% | growth [6]: 110% | growth [7]: 113% | growth [8]: 111% | growth [10]: 105% | growth [11]: 113% | growth [12]: 105% | growth [13]: 102% | growth [18]: 97.9% | growth [14]: 109% | growth [15]: 120% | growth [16]: 103% | growth [17]: 92.9%

COc1cc2oc(-c3cccc(C(=O)Nc4ccc(Cl)cc4)c3)cc(=O)c2c(OCCNC(=O)[C@H](CO)NC(=O)OC(C)(C)C)c1OC
growth [1]: 2.89% (active) | growth [3]: 18.3% | growth [4]: 32% | growth [19]: 36.4% | growth [5]: 93.3% | growth [6]: 25.3% | growth [7]: 17.2% | growth [8]: 26.5% | growth [9]: 64.8% | growth [10]: 29% | growth [11]: -52.3% (active) | growth [12]: 3.55% (active) | growth [13]: 33.7% | growth [18]: 6.34% (active) | growth [14]: 7.19% (active) | growth [15]: -7.27% (active) | growth [16]: 17.3% | growth [17]: -4.81% (active)

C[C@H](Nc1nc(NCCc2ccccc2)nc2ccccc12)c1ccccc1
growth [1]: -64.3% (active) | growth [3]: -78.6% (active) | growth [4]: -92.2% (active) | growth [19]: -31.4% (active) | growth [5]: -88.9% (active) | growth [6]: -84.6% (active) | growth [7]: -70.1% (active) | growth [9]: -73.9% (active) | growth [10]: -55.1% (active) | growth [11]: -86.9% (active) | growth [12]: -88.5% (active) | growth [18]: -87.4% (active) | growth [14]: -83.7% (active) | growth [15]: -98.7% (active) | growth [16]: -77.2% (active)

N#Cc1c(-c2ccc(Cl)cc2)nc2n[nH]c(-c3ccc(Cl)cc3)c2c1-c1ccc(C(F)(F)F)cc1
growth [1]: -21.8% (active) | growth [2]: -2.57% (active) | growth [3]: 16.2% | growth [4]: -41.8% (active) | growth [5]: 3.06% (active) | growth [6]: -15% (active) | growth [7]: -13.9% (active) | growth [9]: -24.5% (active) | growth [10]: -2.6% (active) | growth [11]: -40% (active) | growth [12]: -29.7% (active) | growth [18]: -4.6% (active) | growth [14]: -63.3% (active) | growth [15]: -38.9% (active) | growth [16]: -11% (active) | growth [17]: -45% (active)

COc1ccc(-c2c(Nn3cnnn3)no[n+]2[O-])cc1
growth [1]: 38.7% | growth [3]: 46.4% | growth [4]: 85.6% | growth [19]: 53.4% | growth [5]: 91.1% | growth [6]: 19.8% | growth [7]: 46.5% | growth [8]: 50% | growth [9]: 54.9% | growth [10]: 48.8% | growth [11]: 61.1% | growth [12]: 44.4% | growth [13]: 41.5% | growth [18]: 31% | growth [14]: 23.8% | growth [15]: 56.2% | growth [16]: 68.2% | growth [17]: 46.3%

COc1cc(-c2cc(-c3cccc(OCC(=O)O)c3)[nH]c(=O)c2C#N)cc(OC)c1OC
growth [1]: 83.6% | growth [2]: 98.6% | growth [3]: 102% | growth [4]: 96.8% | growth [5]: 100% | growth [6]: 109% | growth [7]: 110% | growth [10]: 103% | growth [11]: 100% | growth [12]: 106% | growth [18]: 97.1% | growth [14]: 92.8% | growth [15]: 110% | growth [16]: 105% | growth [17]: 96.7%

COc1cc(-c2nc3ccc(C)cc3[nH]2)ccc1OCc1nnc(-c2ccc(Br)cc2)o1
growth [1]: -16% (active) | growth [3]: 28.4% | growth [4]: 92.1% | growth [19]: 10.6% | growth [5]: 59.3% | growth [6]: 64.2% | growth [7]: 39.1% | growth [8]: -4.08% (active) | growth [9]: 71.4% | growth [10]: -14.6% (active) | growth [11]: 23.8% | growth [12]: 46.1% | growth [13]: 35.5% | growth [18]: 12.8% | growth [14]: 11.5% | growth [15]: 58.7% | growth [16]: 37.7% | growth [17]: -34.3% (active)

COc1cc2c(c(OC)c1OC)C(=O)CC(c1cccc(NC(=O)c3cc(NC(=O)[C@H](C)N)ccc3Cl)c1)O2 (stereo not given in full)
growth [1]: 9.41% (active) | growth [2]: 4.69% (active) | growth [3]: 9.03% (active) | growth [4]: 88% | growth [6]: 70.3% | growth [7]: 25.7% | growth [8]: 66.9% | growth [9]: 11.1% | growth [10]: 18.5% | growth [11]: -5.64% (active) | growth [12]: 2.82% (active) | growth [18]: 13.8% | growth [14]: 23.4% | growth [15]: 81% | growth [16]: 41.7% | growth [17]: 9.2% (active)

CC(=O)Nc1cccc(-c2nc3cc(-c4ccc(O)cc4)ccc3n2C)c1
growth [1]: 59% | growth [3]: 22.2% | growth [4]: 93.6% | growth [19]: 20.9% | growth [5]: 77.5% | growth [6]: 51.7% | growth [7]: 31.3% | growth [8]: 56.1% | growth [9]: 65.2% | growth [10]: 9.44% (active) | growth [11]: -8.08% (active) | growth [12]: 11.1% | growth [13]: 79.3% | growth [18]: 6.65% (active) | growth [14]: 45.7% | growth [15]: 88.2% | growth [16]: 37.5% | growth [17]: 7.83% (active)

COc1ccc(NC(=O)Cn2c(O)c(N=Nc3ccc(S(N)(=O)=O)cc3)c3ccccc32)cc1
growth [1]: 83.8% | growth [3]: 24.5% | growth [4]: 65.9% | growth [19]: 82.2% | growth [5]: 30.3% | growth [6]: 34.4% | growth [7]: 50.7% | growth [8]: 80.7% | growth [9]: 93.8% | growth [10]: 66.5% | growth [11]: 15.8% | growth [12]: 53% | growth [13]: 25.2% | growth [18]: 31.2% | growth [14]: 3.37% (active) | growth [15]: 18% | growth [16]: 26.3% | growth [17]: 22.3%

COc1ccc(NC(=O)Cn2c3c(sc2=O)[C@H]2[C@@H](O)[C@@H](O)[C@H](O)[C@@H]2CS3)cc1
growth [1]: 99.1% | growth [3]: 103% | growth [4]: 105% | growth [19]: 106% | growth [5]: 107% | growth [6]: 104% | growth [7]: 109% | growth [8]: 107% | growth [10]: 100% | growth [11]: 110% | growth [12]: 101% | growth [13]: 105% | growth [18]: 93.8% | growth [14]: 103% | growth [15]: 114% | growth [16]: 102% | growth [17]: 107%

Cn1cc(NC(=O)c2cc(NC(=O)c3ccc(C#Cc4ccccc4)cc3)cn2C)cc1C(=O)NCCCN1CCOCC1
growth [1]: -34.3% (active) | growth [3]: 38.9% | growth [4]: 83.2% | growth [19]: 63% | growth [5]: 83.2% | growth [6]: 66.8% | growth [7]: 46% | growth [8]: 95.9% | growth [9]: 90% | growth [10]: 22.2% | growth [11]: 73.5% | growth [12]: -56.6% (active) | growth [13]: -44.3% (active) | growth [18]: -93.1% (active) | growth [14]: -87.3% (active) | growth [15]: -56% (active) | growth [16]: 3.14% (active) | growth [17]: -69.7% (active)

COc1ccc2c(c1)c(/C=N/Nc1ccc3ccccc3n1)cn2C
growth [1]: -17.3% (active) | growth [3]: 28.9% | growth [4]: 7.2% (active) | growth [19]: 12.3% | growth [5]: 54% | growth [6]: 16.4% | growth [7]: -34.2% (active) | growth [8]: 18.2% | growth [9]: 2.35% (active) | growth [10]: 3.98% (active) | growth [11]: 51.4% | growth [12]: 11.2% | growth [13]: -67.3% (active) | growth [14]: -99.5% (active) | growth [15]: -59.6% (active) | growth [16]: -66.5% (active) | growth [17]: -41.6% (active)

CCCCOc1ccc(NC(=O)c2sc3nc(C)ccc3c2N)cc1
growth [1]: 19.1% | growth [2]: 32.4% | growth [3]: 5.4% (active) | growth [4]: 20.1% | growth [5]: -15.9% (active) | growth [6]: 17.7% | growth [7]: 15.5% | growth [9]: -39.3% (active) | growth [10]: 15% | growth [11]: -11.6% (active) | growth [12]: 39.7% | growth [18]: 18.1% | growth [14]: -67.4% (active) | growth [15]: 21.2% | growth [16]: 26.2% | growth [17]: -48.4% (active)

COc1cc(/C=C/C(=O)c2nnn(-c3ccc(Cl)cc3)c2C)cc(OC)c1OC
growth [1]: 5.48% (active) | growth [2]: -7.65% (active) | growth [3]: 31.8% | growth [4]: 47.8% | growth [5]: 59.4% | growth [6]: 59.3% | growth [7]: 22.9% | growth [9]: 8.27% (active) | growth [10]: 43.2% | growth [11]: 36.8% | growth [12]: 2.83% (active) | growth [18]: 8.67% (active) | growth [14]: 26.2% | growth [15]: 23.1% | growth [16]: 20.8% | growth [17]: -20.7% (active)

COc1ccc2[nH]c(O)c(N=NC(=O)Cn3c(-c4ccccc4)nc4cc(C)ccc43)c2c1
growth [1]: 1.82% (active) | growth [3]: 1.93% (active) | growth [4]: 62.8% | growth [19]: 45.3% | growth [5]: 89.9% | growth [6]: 51.9% | growth [7]: 37.3% | growth [8]: 25.6% | growth [10]: 30.3% | growth [11]: -61.7% (active) | growth [12]: 43.7% | growth [13]: 47.2% | growth [18]: 33% | growth [14]: -72.7% (active) | growth [15]: 18.9% | growth [16]: 47.3% | growth [17]: 34.4%

Cc1cc2nc3c([nH]c2cc1C)c1ccc(=O)cc1n3CCN(C)C
growth [1]: 3.01% (active) | growth [3]: 34% | growth [4]: 39.8% | growth [19]: 46.9% | growth [5]: 63.7% | growth [6]: 28.2% | growth [7]: 67.3% | growth [8]: 81.3% | growth [9]: 33.6% | growth [10]: 60% | growth [11]: 65.5% | growth [12]: 45% | growth [13]: 22.6% | growth [18]: 12% | growth [14]: 14.4% | growth [15]: 26.8% | growth [16]: 43.4% | growth [17]: 43%
